Results filed as inconclusive are left out. The source made the active and inactive calls. Calls come from the whole dose curve; as a rule, active = well fitted curve in the direction sought with a large enough effect; inconclusive = small, poorly fitted or top-dose-only effect, or another doubt; inactive = no such curve, though single readings can be large; an effect the other way counts as inactive or inconclusive.
Legend:
[1] = qHTS for inhibitors of adenylyl cyclases using a fission yeast platform: a pilot screen against the NCATS LOPAC library (AID 1347410)
Procedure, shortened: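 S. pombe CHP2027 (AC9-GNAS-PDE4D2) carrying a PKA-repressed fbp1-GFP reporter was exposed to LOPAC compounds (final up to 57 µM) for 18 h at 30C in the dark, in EMM with histidine, lysine and uracil; GFP gain-of-signal read by laser scanning cytometry.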

[2] = Validation qHTS assay for inhibitors of Activation Induced Cytidine Deaminase (AID): UDG Counterscreen signal (AID 1347427)
Procedure, shortened: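 Counterscreen read of UDG activity (2 U/mL, 4/3x) in the FRET deamination format with AID (1 uM, 4/3x), DJC20/DJC23 substrates (250 nM, 4x), 4 h at room temperature. NaOH stop, fluorescence at 560 ex/665 em.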

[3] = target: Single-stranded DNA cytosine deaminase (Homo sapiens) (UniProt Q9GZX7); test: Validation qHTS assay for inhibitors of Activation Induced Cytidine Deaminase (AID): AID signal (AID 1347429)
Chain of Single-stranded DNA cytosine deaminase (Homo sapiens) (Q9GZX7 whole entry, looked up): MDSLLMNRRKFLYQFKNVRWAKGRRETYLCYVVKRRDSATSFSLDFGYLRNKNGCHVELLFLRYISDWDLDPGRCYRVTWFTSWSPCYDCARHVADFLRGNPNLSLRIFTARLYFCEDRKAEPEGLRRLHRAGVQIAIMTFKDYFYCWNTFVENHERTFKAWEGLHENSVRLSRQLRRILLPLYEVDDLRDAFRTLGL
Procedure, shortened: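 AID and UDG were combined and compounds added at final up to 114 uM, then DJC20/DJC23 FRET substrate was added for 4 hr at room temperature. NaOH was then added for 30 min before fluorescence was read at 540/590 nm.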

[4] = Primary qHTS for inhibitors of La Crosse Virus (LACV) - induced cell death in SH-SY5Y cells (AID 1508616);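 note: top concentration of the series differs between compounds; higher means more rescue of cells from virus-induced death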
Procedure, shortened: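 Luminescent ATP readout (ATPLite 1step, 5 min room temperature) measured rescue from LACV-induced death after 6 days of infection at 0.01 MOI; normalized to infected DMSO wells and uninfected DMSO wells.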

Measured: Potency

CN(C)C(=O)/N=N/C(=O)N(C)C
inactive: [1] | [2] | [3] | [4]

CCCCOC(=O)NS(=O)(=O)c1sc(CC(C)C)cc1-c1ccc(Cn2c(CC)nc3c(C)cc(C)nc32)cc1
inactive: [1] | [2] | [3] | [4]

O=C(O)c1ccccc1Nc1ccccc1
inactive: [1] | [2] | [3] | [4]

Cc1nc2c(OCc3ccccc3)cccn2c1CC#N
inactive: [1] | [2] | [3] | [4]

[Li+]
inactive: [1] | [2] | [3] | [4]

CC(C)(C)c1ccc(/C=C/C(=O)Nc2ccc3c(c2)OCCO3)cc1
inactive: [1] | [2] | [3] | [4]

NCCNS(=O)(=O)c1cccc2c(Cl)cccc12
inactive: [1] | [2] | [3] | [4]

COC(=O)C1=C(C)NC(C)=C([N+](=O)[O-])C1c1ccccc1C(F)(F)F (configuration not stated)
inactive: [1] | [2] | [3] | [4]

Nc1ncnc2c1c(-c1ccc(Oc3ccccc3)cc1)cn2C1CCCC1
inactive: [1] | [2] | [3] | [4]

CSc1nc(N)c2ncn([C@@H]3O[C@H](COP(=O)(O)OP(=O)(O)O)C(O)[C@H]3O)c2n1 (some centres not stated)
inactive: [1] | [2] | [3] | [4]

O=C1Nc2ccc(I)cc2/C1=C/c1cc(Br)c(O)c(Br)c1
inactive: [1] | [2] | [3] | [4]

CCCCCCCCCCCCCCC[C@H](O)[C@H](N)CO
inactive: [1] | [2] | [3] | [4]

Clc1nccc2c1ccc1ccccc12
inactive: [1] | [2] | [3] | [4]

From PubChem BioAssay (NCATS)
